# The list is not random: actives were taken first. Their share in the collection is about 1.1%.
# Mtb BioA inh – inhibitors of Mycobacterium tuberculosis BioA enzyme | inhibition, % at 9.99 µM | AID 602481 | 0.096% of 360,000 active | purified M. tuberculosis BioA enzyme, plate reader; in the data active means inhibition above about 40%; inconclusive means no clear call, values can overlap the other calls
# CCHFV vOTU inh – CCHFV vOTU protease inhibition | AID 651958 | inhibition, % at 11.5 µM | Pep-AMC fluorescence | 0.55% of 370,000 active; in the data active means inhibition above about 30%; further: 0% = vehicle wells with enzyme and 100% = no enzyme wells
# Mtb bLac sens – beta-lactam sensitization of Mtb H37Rv; AID 434955; M. tuberculosis H37Rv growth with meropenem, percent inhibition; 0.27% of 330,000 active; inhibition, % at 25 µM;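 further: growth measured after seven days incubation then overnight dye step; 0% = bacteria only wells and 100% = bacteria with antibiotic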
# BJeLR viability – BJeLR cell viability loss. BJeLR (HRASV12) viability, CellTiter-Glo ATP luminescence, 48 h. inhibition, % (test concentration not listed). 0.17% of 300,000 active. AID 1554; in the data active means inhibition above about 50%; inconclusive means no clear call, values can overlap the other calls
# Yp Topo-I inh – Y. pestis Topo-I inhibition via cleavage products. Y. pestis Topo-I cleavage product accumulation, plate reader. activity, % at 10 µM. 0.064% of 360,000 active. AID 504884; in the data active means activity above about 50%, passing the limit was not always enough; inconclusive means no clear call, values can overlap the other calls
# RecA intein inh – Mtb RecA intein splicing inhibition | P9WHJ3 | cell-free RecA intein splicing, fluorescence | inhibition, % (no concentration beside the values) | 0.75% of 290,000 active | AID 2221; in the data active means inhibition above about 30%; inconclusive means no clear call, values can overlap the other calls;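 further: 0% = vehicle wells and 100% = reference inhibitor control wells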
# Target sequence (P9WHJ3 whole entry, looked up): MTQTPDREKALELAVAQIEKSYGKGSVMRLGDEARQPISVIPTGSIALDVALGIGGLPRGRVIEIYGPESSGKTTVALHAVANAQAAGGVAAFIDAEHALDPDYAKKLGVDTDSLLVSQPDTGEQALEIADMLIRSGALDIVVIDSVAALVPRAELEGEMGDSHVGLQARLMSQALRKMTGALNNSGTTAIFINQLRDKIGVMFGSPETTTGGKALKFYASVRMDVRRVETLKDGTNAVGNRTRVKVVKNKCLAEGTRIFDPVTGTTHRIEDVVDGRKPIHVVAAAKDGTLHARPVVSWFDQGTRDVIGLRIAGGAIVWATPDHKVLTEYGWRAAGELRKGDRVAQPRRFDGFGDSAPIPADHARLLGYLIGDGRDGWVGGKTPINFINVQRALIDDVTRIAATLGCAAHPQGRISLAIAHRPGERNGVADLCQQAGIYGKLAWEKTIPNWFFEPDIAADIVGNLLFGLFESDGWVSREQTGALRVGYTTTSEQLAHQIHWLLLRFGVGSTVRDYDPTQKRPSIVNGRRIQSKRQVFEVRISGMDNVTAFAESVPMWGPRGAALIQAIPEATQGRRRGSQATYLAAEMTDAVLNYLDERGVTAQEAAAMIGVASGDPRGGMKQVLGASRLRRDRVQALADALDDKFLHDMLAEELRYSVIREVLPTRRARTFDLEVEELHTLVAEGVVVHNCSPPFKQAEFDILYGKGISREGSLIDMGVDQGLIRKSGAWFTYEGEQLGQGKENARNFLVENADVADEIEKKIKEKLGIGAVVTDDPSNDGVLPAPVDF
# GFP chromophore – counter-screen GFP chromophore formation inhibition; shares compounds with RecA intein inh; cell-free GFP chromophore formation, fluorescence; EC50, µM; 83% of 2,100 active
# * hit, by the source's call; ? = inconclusive; . = no result given. Unless noted, how the calls were made is not given here.
SMILES,Mtb BioA inh,CCHFV vOTU inh,Mtb bLac sens,BJeLR viability,Yp Topo-I inh,RecA intein inh,GFP chromophore
Cc1ccc(Sc2oc(/C=N/n3cnnc3)cc2Br)cc1,-1,8,8,8,22,62*,35*
Cc1[nH]n(-c2ccccc2)c(=O)c1C=NCCc1ccccc1,.,-10,7,0,6,5,.
O=C(C(=C1N(Cc2ccc(Cl)nc2)CCN1Cc1ccc(Cl)nc1)[N+](=O)[O-])C(Cl)Cl,7,-14,-6,-2,-4,76*,6.5*
C[C@H](CO)N1C[C@H](C)[C@@H](CN(C)S(=O)(=O)c2ccc(F)cc2)Oc2ncc(/C=C/c3ccccc3)cc2C1=O,-6,.,.,.,.,.,.
OC[C@H]1[C@@H](c2ccc(C#CC3CC3)cc2)[C@@H]2CN(CCC(F)(F)F)CCCCN12,0,.,.,.,.,.,.
Cc1nc(COC(=O)c2cc(O)c3ccccc3c2O)cs1,.,21,.,14,-1,56*,6.2*
CC(C)(C)c1cc[n+](C2=C([O-])c3ccccc3C(=O)/C2=N\S(=O)(=O)c2ccccc2)cc1,-1,9,3,-10,-3,50*,16*
N#CC1(C#N)CC(C=O)=C(N)C1(C#N)CC(=O)C12CC3CC(CC(C3)C1)C2 (stereo unspecified),.,-10,-6,9,14,41*,19*
O=C(CCl)NC(=O)NC12CC3CC(CC(C3)C1)C2,-1,-7,100,2,-1,59*,29*
CN(CC(=O)NC(=O)NC1CCCCC1)CC(=O)Nc1ccc(OC(F)(F)F)cc1,.,17,9,.,18,.,.
CCCNS(=O)(=O)c1ccc(NC(=O)c2cccnc2)cc1,23,-7,-2,-4,6,-1,.
Cc1cc[n+](C2=C([O-])c3ccccc3C(=O)/C2=N\S(=O)(=O)c2cccs2)cc1C,-1,19,-3,4,-4,32*,6.7*
O=C(O)c1cc([N+](=O)[O-])ccc1N1CCCCC1,.,5,-1,17,-7,3,.
C[C@@H]1CN([C@@H](C)CO)C(=O)Cc2cc(NC(=O)CCC(F)(F)F)ccc2O[C@H]1CN(C)C(=O)Nc1ccccc1,0,.,.,.,.,.,.
C[C@@H](NC(=O)[C@@H]1[C@@H](CO)[C@@H]2Cn3c(cccc3=O)[C@@H]2N1CC1CC1)c1ccccc1,0,.,.,.,.,.,.
COc1cccc(-c2cc(=O)[nH][nH]2)c1,.,9,-3,-10,-1,98*,2.2*
CN1CCN(C(c2ccc(Br)cc2)c2cc(Cl)c3cccnc3c2O)CC1 (stereo unspecified),0,23,14,7,-40,74*,9.8*
O=C(NCc1cccnc1)/C(=C\c1ccc(-c2ccc(Br)cc2)o1)S(=O)(=O)c1ccccc1,1,7,95,6,7,51*,29*
Cc1c(/C=N/Nc2nc3ccccc3[nH]2)c2ccccc2n1C,7,-1,97,65*,10,39*,12*
C[C@H](CO)N1C[C@H](C)[C@H](CN(C)C(=O)Nc2ccc(F)cc2)Oc2ccc(NC(=O)Nc3ccc4c(c3)OCO4)cc2C1=O,1,.,.,.,.,.,.
Cc1cc(C(=O)Cn2ncc(Cl)c(Cl)c2=O)c(C)n1CC(F)(F)F,.,3,100,4,-3,36*,6*
Cc1ccc(C(=O)OCn2ncc(Cl)c(Cl)c2=O)cc1,4,-4,100,-6,6,75*,6.4*
Cc1noc(C)c1S(=O)(=O)Nc1ccc2c(c1)CC(=O)N([C@@H](C)CO)C[C@H](C)[C@@H](CN(C)Cc1ccc(Oc3ccccc3)cc1)O2,-1,.,.,.,.,.,.
N#CC(C#N)=C(Nc1ccc(F)cc1)SCc1cccc(Br)c1,0,6,0,37,19,55*,4.7*
CCOC(=O)c1c(NC(=S)N2CCOCC2)sc2c1CCN(C(=O)OCC)C2,-1,6,66,4,-2,39*,33*
O=S(=O)(c1ccc(Cl)c(Cl)c1)c1snnc1-c1ccccc1,1,.,.,53*,1,80*,1.3*
O=C(Cc1cc(=O)[nH][nH]1)N/N=C/c1ccccc1Cl,.,-8,2,-1,.,74*,7.7*
Cc1ccccc1OCC(=O)Nc1ccccc1N1CCCCC1,2,-8,.,-11,55*,32*,>38

# Bioassay records deposited in PubChem by several laboratories.
